Source: PubChem (Broad Institute)
This is a sample that favours compounds with a hit; in the whole collection about 3.9% have one here.
Glyco luc inh = blocks N-linked glycosylation in D54 reporter cells; D54 ERlucT glycosylation luciferase reporter, 24 h; percent of 100 nM tunicamycin response; reporter increase, % at 12.5 µM; actives 0.23% (n = 360,000);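 active = mean luciferase reporter signal, scaled so untreated is 0 and the glycosylation-blocking control 100, at or above a set limit in every replicate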;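 also: luciferase carries N-glycosylation sites so blocking glycosylation raises the light; 0% = median of neutral control wells and 100% = median of 100 nM tunicamycin wells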
CDK5 p35 inh = CDK5/p35 (human) kinase inhibition; Q00535+Q15078; Recombinant CDK5/p35, ADP-Glo luminescence, 60 min; inhibition, % at 10 µM; actives 0.01% (n = 330,000);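 active = highest replicate inhibition of at least 50% and at least 75% of replicates reaching 50%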;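 also: plate controls were DMSO neutral control for no effect and GW8510 at 10 µM for full effect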
NSD2 inh = inhibitors of human histone methyltransferase NSD2 | O96028 | actives 0.54% (n = 310,000) | AID 743445 | NSD2 peptide methylation, AlphaScreen, 120 min | inhibition, % at 12.5 µM; in the data active = inhibition above about 50%
Casp6 inh = inhibitors of human caspase-6; P55212; inhibition, % at 12.5 µM; purified caspase-6, Z-VEID-R110 cleavage fluorescence; actives 0.53% (n = 350,000);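 active = mean inhibition across replicates at least about 35%, with every replicate also reaching that limit, limit read from the data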;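 also: 0% = median of neutral control wells and 100% = no fluorescence left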
Target sequence (P55212 24-179 limits assumed): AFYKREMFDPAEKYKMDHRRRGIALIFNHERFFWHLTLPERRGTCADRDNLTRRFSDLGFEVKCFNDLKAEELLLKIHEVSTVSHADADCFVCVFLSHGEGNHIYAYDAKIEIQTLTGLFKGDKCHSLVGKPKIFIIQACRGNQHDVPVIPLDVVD
Target sequence (P55212 194-293 limits assumed): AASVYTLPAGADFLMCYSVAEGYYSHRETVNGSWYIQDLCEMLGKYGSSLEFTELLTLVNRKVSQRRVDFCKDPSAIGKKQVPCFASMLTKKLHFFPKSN
ALR inh = blocks human ALR sulfhydryl oxidase activity; P55789; purified ALR, DTT oxidation, H2O2 HRP-luminol luminescence; inhibition, % (test concentration not listed); actives 3.8% (n = 290,000); AID 485317;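 active = mean replicate inhibition above about 79%, with every replicate also reaching it, limit read from the data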
Target sequence (P55789 whole entry, looked up): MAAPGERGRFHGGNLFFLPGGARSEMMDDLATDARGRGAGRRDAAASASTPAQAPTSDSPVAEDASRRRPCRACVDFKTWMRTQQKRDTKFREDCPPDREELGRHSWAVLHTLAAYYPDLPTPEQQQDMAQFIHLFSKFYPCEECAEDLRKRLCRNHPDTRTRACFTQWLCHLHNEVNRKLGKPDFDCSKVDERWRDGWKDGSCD
Mot1-301 SUMO = blocks SUMOylation pathway, rescuing yeast Mot1-301 growth; S. cerevisiae Mot1-301 growth rescue, ATP luminescence, 38.5C; percent above DMSO median, 100 means doubled; growth rescue, % at 18.8 µM; actives 1% (n = 320,000); AID 2716;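 active = every valid replicate shows activation above 250% relative to neutral control wells; inactive = the rest, any valid replicate at or below 250%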;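 also: OY570 slx delta 5 strain wells were the positive control but not used for scaling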
Numbers without * were called inactive; i = inactive; . = no result given.

SMILES	Glyco luc inh	CDK5 p35 inh	NSD2 inh	Casp6 inh	ALR inh	Mot1-301 SUMO
CC(C)c1ccc(NC2CCCN(C(=O)c3ccc(N4CCOCC4)cc3)C2)cc1 (configuration not stated)	1.8	-0.1	4.1	2.8	97.9*	1.1
O=C(O)c1ccc(-c2ccc(/C=C3\NC(=O)N(Cc4ccc(Cl)cc4)C3=O)o2)cc1Cl	0.3	-7.9	128.9*	64.6*	.	.
Cc1cccc(N2CCN(C(=O)c3ccc(CS(=O)Cc4cccc(Cl)c4)o3)CC2)c1C (configuration not stated)	-1.2	1.1	14.3	0.1	99.5*	190.9
CC1=NN(c2nc(-c3ccc(C)cc3)cs2)C(=O)C1N=Nc1ccc(C(N)=O)cc1 (configuration not stated)	3.1	1.3	-1.8	0.8	11.0	440.8*
CCCC(=O)Nc1ccc2c(c1)C(=O)N(C)C[C@H](OC)[C@@H](C)CN(Cc1ccccc1F)[C@H](C)CO2	.	.	.	1.7	.	.
Cn1cccc1/C=C1\SC(=Nc2ccc(O)cc2)NC1=O	16.2	-2.5	2.2	1.7	99.0*	-5.0
O=C1CC(/C=C/c2ccc(Cl)cc2)=Nc2ccccc2N1	1.3	-1.3	-0.3	1.7	.	568.1*
Cc1cc(N2C(=O)C(O)=C(C(=O)c3cc4ccccc4o3)C2c2cccs2)no1 (configuration not stated)	0.3	-0.7	.	11.3	-1.2	21.7
O=C(C[C@H]1CC[C@H]2[C@@H](COC[C@@H](O)CN2Cc2ccccc2F)O1)N[C@@H]1CCN(Cc2ccccc2)C1	.	.	.	-0.5	.	.
Cc1cc(C(=O)Nc2cccc3c2O[C@@H](CN(C)S(=O)(=O)c2cccs2)[C@@H](C)CN([C@H](C)CO)C3=O)n(C)n1	.	.	.	1.9	.	.
Cc1ccc(NC2CCCN(C(=O)c3cc(C(C)C)nn3C)C2)cc1C (configuration not stated)	1.5	.	2.4	-0.9	.	.
COc1cccc2sc(N3CCN(C(=O)c4ccc([N+](=O)[O-])o4)CC3)nc12	16.0	0.5	-2.6	.	-24.2	-7.0
CCC1CCCCN1S(=O)(=O)c1ccc(C(=O)Nc2nnc(-c3cccs3)o2)cc1 (configuration not stated)	0.3	-0.7	.	.	97.9*	-7.1
Cc1onc(-c2ccccc2)c1C(=O)Nc1nc2c(s1)CCCC2	-6.4	-1.0	10.3	.	-6.4	46.1
C[C@@H]1CN([C@H](C)CO)C(=O)c2cc(N(C)C)ccc2O[C@@H](C)CCCCO[C@@H]1CN(C)C(=O)Nc1ccc(F)cc1	.	.	.	1.2	.	.
Cc1c(CCC(=O)O)c(=O)oc2cc3occ(-c4ccc(Cl)cc4)c3cc12	2.4	2.3	1.1	8.0	7.8	32.5
CCC(=O)N1CCc2cc(S(=O)(=O)CCC(=O)Nc3ccc(CC)cc3)ccc21	-0.9	-1.3	1.7	.	-1.1	-6.5
CCCNC(=O)N1CC2(C1)[C@H](c1ccccc1)[C@H](CO)N2CC1CCCC1	.	.	.	0.6	.	.
c1ccc(Nc2ccccc2Nc2ccccn2)nc1	2.4	-3.7	3.7	1.9	88.7*	0.0
CN(CC(=O)Nc1ccc(N2CCOCC2)cc1)CC(=O)Nc1ccc(N2CCOCC2)cc1	-0.9	0.6	2.0	-4.5	42.4	-21.7
Cc1nc(SCC(=O)c2ccccc2)[nH]c(=O)c1Oc1ccc(Cl)cc1	1.1	1.6	-1.0	-1.8	1.5	-0.7
CC(=O)Nc1ccc(NC(=O)COC(=O)c2ccc([N+](=O)[O-])o2)cc1	1.7	-0.4	2.3	53.8*	-13.9	11.1
O=C(Nc1nnc(-c2ccc(F)cc2)o1)c1ccco1	-0.1	0.1	.	-0.1	95.6*	3.4
COc1cccc(NC(=O)CSC2=C(C#N)C(c3ccco3)C3=C(CCCC3=O)N2)c1 (configuration not stated)	7.8	1.7	0.9	.	59.3	-3.9
O=C(O)Cc1ccc(C(=O)CSc2ccccc2)s1	0.6	-0.1	22.7	48.6*	98.2*	5.1
SMILES	Glyco luc inh	CDK5 p35 inh	NSD2 inh	Casp6 inh	ALR inh	Mot1-301 SUMO
COc1ccc(CN(C)C[C@H]2Oc3ccc(NC(=O)Nc4ccccc4)cc3CC(=O)N([C@@H](C)CO)C[C@@H]2C)cc1	.	.	.	2.1	.	.
CCOC(=O)c1c(C)oc2c1c(CN1CCN(CCO)CC1)c(O)c1ccccc12	10.4	5.2	3.1	2.0	.	.
C[C@H](O)C#Cc1ccc2c(c1)O[C@H](CN(C)C(=O)CC1CC1)[C@H](C)CN([C@@H](C)CO)S2(=O)=O	.	.	.	2.0	.	.
C[C@H](CO)N1C[C@H](C)[C@@H](CN(C)C(=O)Nc2ccc3c(c2)OCO3)Oc2ccc(NC(=O)CCCCCC(=O)Nc3ccccc3N)cc2C1=O	.	.	.	-0.9	.	.
O=C(COc1ccc(Cl)cc1Cl)NNC(=S)NC(=O)c1ccco1	2.2	0.6	-2.2	1.5	.	-13.3
O=S(=O)(c1cc(O)ccc1O)c1cccc2c(S(=O)(=O)c3cc(O)ccc3O)cccc12	2.8	0.3	.	.	92.7*	27.0
COc1cc(OC)c(C(=O)O/N=C(\N)c2ccccn2)cc1OC	0.0	-1.1	-0.1	-1.7	-5.8	326.8*
O=C(Nc1ccc2c(c1)OCO2)N[C@H]1CC[C@@H](CCNC(=O)C2CCCCC2)O[C@H]1CO	.	.	.	4.1	.	.
COc1ccc2c3c(n(C)c2c1)[C@H](CO)N(Cc1ccccn1)CC31CCN(Cc2ccccn2)CC1	.	.	.	0.8	.	.
CCOc1ccc(Nc2nc(Cc3nnc(SCC(N)=O)o3)cs2)cc1	-0.6	2.9	2.3	-1.2	40.7	6.3
CC(C)CC[n+]1ccn(-c2nc3ccccc3nc2[N-]S(=O)(=O)c2ccccc2)c1	-4.0	-0.7	3.5	.	-11.8	-2.4
CCOC(=O)C(=NCCCN(C)C)NNc1ccc(Br)cc1	-0.3	1.3	4.9	-34.3	99.0*	180.6
COc1cc(OC)c2ccc(=O)oc2c1C(CCN1CCCC1)c1ccc(N(C)C)cc1 (configuration not stated)	-4.4	-0.6	.	.	98.3*	-5.9
CCNC(=O)C[C@H]1CC[C@@H](NC(=O)C2CC2)[C@@H](CO)O1	.	.	.	-2.2	.	.
C[C@H](CO)N1C[C@H](C)[C@@H](CN(C)CC2CCCC2)Oc2ncc(C#C[C@@H](C)O)cc2C1=O	.	.	.	3.7	.	.
CC(C)C(=O)n1nc(-c2cccnc2)nc1NCc1ccc(F)cc1	5.0	1.5	13.9	-3.4	97.3*	-12.1
O=C(CSc1nc2ccccc2c(=O)[nH]1)Nc1ccc(N2CCOCC2)cc1	0.6	1.3	0.4	58.0*	-5.5	-1.6
CC(C)CC#Cc1ccc2c(c1)O[C@@H](CN(C)C(=O)c1cnccn1)[C@H](C)CN([C@@H](C)CO)S2(=O)=O	.	.	.	0.5	.	.
O=C(Nc1nnc(SCc2cccnc2)s1)C1CC(=O)N(c2ccc(F)cc2)C1 (configuration not stated)	-1.1	-2.8	1.2	4.0	97.0*	7.3
CN(C)c1cccc2c(/C=N/O)ccc(N(C)C)c12	3.0	1.3	3.4	2.3	89.4*	-12.7
COc1cc(/C=N/Nc2ccc(C(=O)O)cc2)ccc1O	-17.9	0.0	.	38.7*	99.2*	-6.2
Cc1ccc(S(=O)(=O)N2CCN(CC(O)COc3ccccc3)CC2)cc1 (configuration not stated)	0.5	0.0	35.3	2.7	.	-20.7
COc1cccc(-n2c(CCn3nc(C)c([N+](=O)[O-])c3C)n[nH]c2=S)c1	5.7	0.8	-0.7	-0.1	85.5*	-5.2
CCOC(=O)C1=C(C)NC2=C(C(=O)CCC2)C1c1ccc(N(C)C)cc1 (configuration not stated)	2.6	0.7	3.0	.	73.6	7.0
O=C(C1CCCC1)N1CCCC(Nc2ccccc2)C1 (configuration not stated)	0.9	1.1	0.5	-0.7	99.1*	20.1
CC(C)c1ccc(NC2CCCN(C(=O)c3cccc4nccnc34)C2)cc1 (configuration not stated)	1.6	.	2.0	-4.7	65.7	-3.4
